Assay results published in PubChem BioAssay (NCI).
Values joined by “and” are separate entries in the source; they are usually repeats but may differ in a detail not shown here. Equal entries are not always repeated. About 83,000 compounds went through this panel and 20% of them were active in at least one assay; those are over-represented in the sample as a whole.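 Cell lines were cultured in 96-well plates, exposed to a single compound concentration, and assessed for percent growth 48 hours later.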 More than one record can exist for a structure, and the calls need not agree. Active and inactive are the calls of the source. Rule for the calls: active = growth percent below 10; inactive = the rest.

These compounds were tested on HL-60(TB) leukemia (assay: NCI-60 one-dose screen, 48 h (100 = growth as untreated, 0 = no growth, -100 = all killed)). Settings: 10 µM unless noted.
`COc1c(N)c2c(c([N+](=O)[O-])c1OC)C(=O)OC2` was tested, and the growth was 95.3% (inactive).
For `O=C(Nc1ccccc1)OCC(CN1CCCCC1)OC(=O)Nc1ccccc1` (stereo not given), the growth was 69.3% (inactive) and 95% (inactive).
`COC(=O)c1ccc(=O)c2nc3/c(=C/O)c(O)cc(=O)c3[nH]c12` was tested, and the growth was 0.308% (active).
With `CN(C)c1ccc(C(=C2C=CC(=[N+](C)C)C=C2)c2ccccc2Cl)cc1` the growth was -48.7% (active) and 9.12% (active).
In the case of `O=C1/C(=C/c2ccc(Cl)cc2)COc2ccc(O)c(O)c21`, the growth is reported as -11.7% (active).
For `C=C(C)[C@@H]1CC[C@]2(COCCC#N)CC[C@]3(C)[C@H](CC[C@@H]4[C@@]5(C)Cc6c([nH]c7ccccc67)C(C)(C)[C@@H]5CC[C@]43C)[C@@H]12`, the growth was 101% (inactive).
In the case of `Cc1ccc2cccc(Oc3ccc(Nc4ncnc5onc(-c6ccccc6)c45)cc3)c2n1`, the growth is reported as 94.9% (inactive).
In the case of `CC(C)OC1OC(OC(C)C)C(OC(C)C)OC1OC(C)C` (stereo not given), the growth is reported as 87.2% (inactive).
With `CC1(C)C2CC1C1(/C=N/NC(N)=S)C(C2)C(C#N)(C#N)C1(C#N)C#N` (stereo not given) the growth was 13.5% (inactive).
For `ClC1(Cl)C2CCCCCCC21` (stereo not given), the growth was 106% (inactive).
For `O=C1c2cccnc2-c2nccc3c2c1nc1cc(Br)ccc13`, the growth was -68.1% (active) and -56.3% (active).
With `O=C1Nc2ccc(I)cc2C1=O` the growth was 111% (inactive).
For `Clc1nc(Cl)c2ncn(C/C=C/Cn3cnc4c(Cl)nc(Cl)nc43)c2n1`, the growth was -2.68% (active).
In the case of `O=C1OC(c2nc3ccccc3s2)=C/C1=C\c1ccc(O)cc1`, the growth is reported as 98.2% (inactive).
For `COc1ccc2sc3c(NCCCN(C)C)nc4ccccc4c3c(=O)c2c1`, the growth was 38.7% (inactive).
With `NC(=O)c1cc(Br)cc(Br)c1NS(=O)(=O)c1ccccc1` the growth was 92.6% (inactive).
In the case of `COC(=O)CCCNS(=O)(=O)c1cc(C(=O)Nc2ccc(NC(=O)c3cc(S(=O)(=O)NCCCC(=O)OC)c(O)c(O)c3O)cc2)c(O)c(O)c1O`, the growth is reported as 68% (inactive).
With `COc1cc(/C=N/NC(=O)c2ccccc2Nc2cccc(C(F)(F)F)c2)ccc1O` the growth was 26.9% (inactive).
`COC(=O)/C(CCC=C(C)C)=C1\[C@@H](OC(C)=O)C[C@@]2(C)[C@H]1C[C@@H](O)[C@H]1[C@@]3(C)CC[C@H](NCCN)[C@@H](C)[C@@H]3CC[C@@]12C` was tested, and the growth was -47.4% (active).
`C=CCn1cc(-c2nc3ccccc3s2)c2cc(-c3ccc4c5c(cccc35)C(=O)N(N)C4=O)ccc21` was tested, and the growth was 103% (inactive).
With `C[C@H](c1nc2ccc(N)cc2[nH]1)[C@H]1CC[C@H]2[C@@H]3CCC4=CC(=O)CC[C@]4(C)[C@H]3CC[C@]12C` the growth was -50.2% (active).
For `CCCCCCCCn1ccc2cc(NC(=O)CN3CCN(c4nc(C)cc(Cl)n4)CC3)ccc21`, the growth was 91.1% (inactive).
With `Nc1c(C(=O)Nc2cccc3ccccc23)sc2nc3c(cc12)C(=O)CCC3` the growth was 3.95% (active).
`CC(=O)Nc1ccc(S(=O)(=O)N2C(=O)CCC2C(=O)Nc2ccccc2)cc1` (stereo not given) was tested, and the growth was 25.1% (inactive).
In the case of `COc1ccc(-c2nc3c(c(-c4ccccc4)nn3-c3ccccc3)c(-c3ccc(N4CCOCC4)cc3)c2C#N)cc1`, the growth is reported as 101% (inactive).
With `C=C1C(=O)O[C@H]2[C@H]1CC/C(COC(=O)N[C@H]1C[C@H](O[C@H]3C[C@](O)(C(=O)CO)Cc4c(O)c5c(c(O)c43)C(=O)c3c(OC)cccc3C5=O)O[C@@H](C)[C@H]1O)=C\CC[C@@]1(C)O[C@@H]21` the growth was -31.2% (active).
For `OC(c1cc(-c2ccc(C(F)(F)F)cc2)nc(C(F)(F)F)c1)C1CCCCN1` (stereo not given), the growth was -47.6% (active) and -72.8% (active) and 36.6% (inactive).
In the case of `O=C(N/N=C/c1ccc(F)cc1)c1[nH]c2ccc(I)cc2c1-c1ccccc1`, the growth is reported as 51.2% (inactive).
`O=C(Cn1cc(CN2C(=O)c3ccccc3S2(=O)=O)nn1)Nc1nc2ccccc2s1` was tested, and the growth was 113% (inactive).
With `COc1ccc(C(=O)/C=C/c2c(C(F)(F)F)nc3ccccn23)cc1OC` the growth was 2.72% (active).
In the case of `CNc1cc2nc3cc(NC)c(C)cc3cc2cc1C`, the growth is reported as 18.9% (inactive).
With `O=C1c2ccccc2C(=O)c2c1oc1c2c(=O)[nH]c2ccccc21` the growth was 2.26% (active).
`COc1ccc([N+](=O)[O-])cc1OC` was tested, and the growth was 85.5% (inactive) and 99.2% (inactive).
With `Cc1c(-c2nc3ccc(F)cc3c(=O)[nH]2)c2ccccc2n1C` the growth was 4.98% (active).
`COc1ccc2[nH]cc(-c3nc(-c4cn(C)c5c(Cl)nccc45)cs3)c2c1` was tested, and the growth was 30.5% (inactive).
For `Cc1nn(-c2nc3ccccc3s2)c(C)c1Oc1ccccc1O`, the growth was 60.3% (inactive).
For `COc1ccc2c(c1)O/C(=C/c1ccc(OCC(=O)c3ccccc3)cc1)C2=O`, the growth was 88.7% (inactive).
In the case of `COC(=O)c1ccc(NC(=O)CSc2nc3ccccc3c(=O)n2-c2ccccc2)cc1`, the growth is reported as 93.2% (inactive).
For `O=c1c2cc(F)ccc2sc2c(Nc3ccncc3)nc3ccccc3c12`, the growth was 6.35% (active).
`CC1=C([Se]CC(OC(=O)CC[Se]c2ccccc2)C(=O)NCCCCCC(=O)OCc2ccccc2)C(=O)c2ccccc2C1=O` (stereo not given) was tested, and the growth was 15.5% (inactive).
